Common to all, as to experiment: DAPPL (digital affinity profiling via proximity ligation, sequencing); 10 mM Tris-HCl pH 7.5, 50 mM NaCl, 1 mM DTT, 4% glycerol, room temperature, 30 min; GST-TFs on glutathione beads, 16-mer random dsDNA library, 0.1% formaldehyde crosslink after washing; high values mean tight binding
Details in all cases: protein: recombinant; tags: N-terminal GST; dsDNA, one strand shown

The target in one test is T1, ERF (Homo sapiens, UniProt P50548 1-548).
T1 sequence: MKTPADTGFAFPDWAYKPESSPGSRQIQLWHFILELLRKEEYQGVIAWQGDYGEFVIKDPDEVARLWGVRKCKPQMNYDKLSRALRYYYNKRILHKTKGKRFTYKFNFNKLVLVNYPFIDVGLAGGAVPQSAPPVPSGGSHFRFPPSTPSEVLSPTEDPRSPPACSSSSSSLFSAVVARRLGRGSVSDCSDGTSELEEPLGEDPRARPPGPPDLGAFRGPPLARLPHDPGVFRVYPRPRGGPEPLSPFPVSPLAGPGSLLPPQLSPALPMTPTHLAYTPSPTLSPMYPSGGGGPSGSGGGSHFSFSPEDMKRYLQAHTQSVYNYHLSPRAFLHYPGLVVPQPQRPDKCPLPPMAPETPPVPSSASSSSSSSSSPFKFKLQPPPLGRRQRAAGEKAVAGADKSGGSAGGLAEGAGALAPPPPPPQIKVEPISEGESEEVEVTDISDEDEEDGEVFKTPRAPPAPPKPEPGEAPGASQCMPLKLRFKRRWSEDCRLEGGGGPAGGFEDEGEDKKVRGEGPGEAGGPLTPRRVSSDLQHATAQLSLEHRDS
In outline:
(§1)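 Sequencing on an Illumina NextSeq500 followed washing, crosslinking with 0.1% formaldehyde, proximity ligation (BsaI/T4 ligase, 1 h, 37 °C) and PCR amplification of pools that had been incubated for 30 min at room temperature with 200 nmole of a random double-stranded 16-mer DNA library in Tris/NaCl/DTT/glycerol buffer. Each pool held DNA-barcoded human transcription factors, expressed in yeast as GST fusions and captured on glutathione beads, plus a tag-only sample. Binding signal is a hexamer's read frequency for a factor divided by its frequency in the tag-only sample.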

Another test has as its target T2, ETV3L (Homo sapiens, UniProt Q6ZN32 1-361).
T2 sequence: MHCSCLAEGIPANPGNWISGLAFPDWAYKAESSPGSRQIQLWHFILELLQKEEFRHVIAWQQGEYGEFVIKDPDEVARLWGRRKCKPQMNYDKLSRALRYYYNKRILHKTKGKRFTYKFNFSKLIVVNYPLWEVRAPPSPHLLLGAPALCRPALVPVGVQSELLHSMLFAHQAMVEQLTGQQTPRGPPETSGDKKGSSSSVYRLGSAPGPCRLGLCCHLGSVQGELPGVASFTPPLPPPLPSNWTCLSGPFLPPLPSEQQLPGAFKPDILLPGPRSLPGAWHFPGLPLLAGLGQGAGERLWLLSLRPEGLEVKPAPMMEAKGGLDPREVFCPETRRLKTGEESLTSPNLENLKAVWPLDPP
In outline:
as §1

Another test has as its target T3, ETS2 (Homo sapiens, UniProt P15036 1-469).
T3 sequence: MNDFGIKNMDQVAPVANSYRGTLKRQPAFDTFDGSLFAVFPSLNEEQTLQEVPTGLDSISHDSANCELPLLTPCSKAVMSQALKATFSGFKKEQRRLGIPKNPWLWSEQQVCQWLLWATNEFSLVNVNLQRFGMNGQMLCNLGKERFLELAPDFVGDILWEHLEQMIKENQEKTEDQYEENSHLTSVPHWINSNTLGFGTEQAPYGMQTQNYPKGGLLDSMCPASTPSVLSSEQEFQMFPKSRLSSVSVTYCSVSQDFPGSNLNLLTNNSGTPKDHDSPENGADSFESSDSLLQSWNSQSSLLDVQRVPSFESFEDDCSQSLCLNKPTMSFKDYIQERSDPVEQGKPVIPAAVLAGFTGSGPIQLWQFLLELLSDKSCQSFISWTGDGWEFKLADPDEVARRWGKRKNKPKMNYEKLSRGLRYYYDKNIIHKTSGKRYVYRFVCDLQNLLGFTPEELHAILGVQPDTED
In outline:
as §1

In a further test the target is T4, SPDEF (Homo sapiens, UniProt O95238 1-335).
T4 sequence: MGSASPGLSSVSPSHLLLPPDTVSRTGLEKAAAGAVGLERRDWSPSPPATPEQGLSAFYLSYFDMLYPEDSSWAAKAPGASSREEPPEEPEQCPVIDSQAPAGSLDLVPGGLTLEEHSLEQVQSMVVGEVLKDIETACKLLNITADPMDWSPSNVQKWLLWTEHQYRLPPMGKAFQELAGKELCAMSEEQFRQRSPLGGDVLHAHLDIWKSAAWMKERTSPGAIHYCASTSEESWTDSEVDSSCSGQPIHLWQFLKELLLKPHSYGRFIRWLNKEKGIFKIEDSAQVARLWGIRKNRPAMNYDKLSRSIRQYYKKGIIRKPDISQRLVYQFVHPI
In outline: as §1

Another test concerns the target T5, ETV7 (Homo sapiens, UniProt Q9Y603 1-341).
T5 sequence: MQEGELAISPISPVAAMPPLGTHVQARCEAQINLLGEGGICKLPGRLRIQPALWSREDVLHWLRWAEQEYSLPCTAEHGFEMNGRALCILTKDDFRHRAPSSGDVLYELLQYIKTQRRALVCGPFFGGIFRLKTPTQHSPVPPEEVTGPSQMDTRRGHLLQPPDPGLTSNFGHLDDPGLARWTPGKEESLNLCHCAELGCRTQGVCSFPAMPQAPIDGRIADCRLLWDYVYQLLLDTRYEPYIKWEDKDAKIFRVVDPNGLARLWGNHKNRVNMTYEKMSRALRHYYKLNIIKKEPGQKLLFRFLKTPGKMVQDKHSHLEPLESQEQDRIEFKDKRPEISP
In outline: as §1

Another test deals with T6, ELF5 (Homo sapiens, UniProt Q9UKW6-2 1-255).
T6 sequence: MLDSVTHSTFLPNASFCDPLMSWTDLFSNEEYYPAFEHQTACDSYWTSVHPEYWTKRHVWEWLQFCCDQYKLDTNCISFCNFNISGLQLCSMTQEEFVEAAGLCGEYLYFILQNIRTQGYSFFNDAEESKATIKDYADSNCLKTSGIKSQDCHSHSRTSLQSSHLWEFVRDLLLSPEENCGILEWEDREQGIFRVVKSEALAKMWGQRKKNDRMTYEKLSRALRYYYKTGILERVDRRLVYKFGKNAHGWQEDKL
In outline:
as §1

The next test concerns the target T7, ETV3 (Homo sapiens, UniProt P41162-2 1-143).
T7 sequence: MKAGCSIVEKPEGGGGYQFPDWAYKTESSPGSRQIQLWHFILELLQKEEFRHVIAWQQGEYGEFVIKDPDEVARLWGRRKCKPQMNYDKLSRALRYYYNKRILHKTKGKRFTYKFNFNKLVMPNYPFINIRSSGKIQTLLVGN
In outline:
as §1

The target in the next test is ETV6 (Homo sapiens, UniProt P41212 1-452). In outline:
as §1

ETV6, sequence (P41212 whole entry): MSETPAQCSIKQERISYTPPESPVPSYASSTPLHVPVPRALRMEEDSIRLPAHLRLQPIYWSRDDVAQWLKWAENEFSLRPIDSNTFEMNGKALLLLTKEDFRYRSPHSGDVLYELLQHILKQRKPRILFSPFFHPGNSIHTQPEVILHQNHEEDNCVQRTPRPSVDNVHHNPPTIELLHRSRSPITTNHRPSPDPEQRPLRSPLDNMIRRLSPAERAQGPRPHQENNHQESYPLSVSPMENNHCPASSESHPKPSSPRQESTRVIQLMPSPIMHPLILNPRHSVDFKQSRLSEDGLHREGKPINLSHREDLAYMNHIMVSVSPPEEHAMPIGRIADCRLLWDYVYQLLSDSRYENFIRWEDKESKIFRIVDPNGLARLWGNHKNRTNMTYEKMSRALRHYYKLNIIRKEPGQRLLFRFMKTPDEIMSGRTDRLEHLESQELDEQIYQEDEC

On to TCCATC, for which the binding signal is 1.17 fold enrichment (6-mer frequency, TF over GST control) in the test with ERF; 1.31 fold enrichment (6-mer frequency, TF over GST control) with ETV3L; 1.2 fold enrichment (6-mer frequency, TF over GST control) with ETS2; 1.3 fold enrichment (6-mer frequency, TF over GST control) in the test with SPDEF; 1.2 fold enrichment (6-mer frequency, TF over GST control) with ETV7; 1.17 fold enrichment (6-mer frequency, TF over GST control) with ELF5. Moreover, the binding signal was 1.22 fold enrichment (6-mer frequency, TF over GST control) in the test with ETV3 and 1.13 fold enrichment (6-mer frequency, TF over GST control) in the test with ETV6.
As to ACTCAT, the binding signal is 1.39 fold enrichment (6-mer frequency, TF over GST control) with ERF; 1.26 fold enrichment (6-mer frequency, TF over GST control) in the test with ETV3L; 1.29 fold enrichment (6-mer frequency, TF over GST control) with ETS2; 1.24 fold enrichment (6-mer frequency, TF over GST control) in the test with SPDEF; 1.27 fold enrichment (6-mer frequency, TF over GST control) in the test with ETV7; 1.32 fold enrichment (6-mer frequency, TF over GST control) in the test with ELF5. The binding signal with ETV3 was 1.3 fold enrichment (6-mer frequency, TF over GST control); with ETV6 it was 1.31 fold enrichment (6-mer frequency, TF over GST control).
With CTCGGC, the binding signal with ERF was 1.34 fold enrichment (6-mer frequency, TF over GST control); with ETV3L, 1.26 fold enrichment (6-mer frequency, TF over GST control); with ETS2, 1.31 fold enrichment (6-mer frequency, TF over GST control); in the test with SPDEF, 1.22 fold enrichment (6-mer frequency, TF over GST control); with ETV7, 1.34 fold enrichment (6-mer frequency, TF over GST control); with ELF5, 1.34 fold enrichment (6-mer frequency, TF over GST control). In addition, the binding signal was 1.36 fold enrichment (6-mer frequency, TF over GST control) with ETV3 and 1.37 fold enrichment (6-mer frequency, TF over GST control) with ETV6.
Turning to CACATA, the binding signal in the test with ERF is 1.17 fold enrichment (6-mer frequency, TF over GST control); with ETV3L, 1.19 fold enrichment (6-mer frequency, TF over GST control); with ETS2, 1.1 fold enrichment (6-mer frequency, TF over GST control); in the test with SPDEF, 1.11 fold enrichment (6-mer frequency, TF over GST control); with ETV7, 1.03 fold enrichment (6-mer frequency, TF over GST control); with ELF5 it was 1.05 fold enrichment (6-mer frequency, TF over GST control). Further, the binding signal in the test with ETV3 is 1.09 fold enrichment (6-mer frequency, TF over GST control); with ETV6, 1.1 fold enrichment (6-mer frequency, TF over GST control).
In the case of CTGCGT, the binding signal in the test with ERF is 1.13 fold enrichment (6-mer frequency, TF over GST control); with ETV3L, 1.16 fold enrichment (6-mer frequency, TF over GST control); with ETS2, 1.15 fold enrichment (6-mer frequency, TF over GST control); with SPDEF, 1.2 fold enrichment (6-mer frequency, TF over GST control); with ETV7, 1.23 fold enrichment (6-mer frequency, TF over GST control); in the test with ELF5, 1.11 fold enrichment (6-mer frequency, TF over GST control). The binding signal was 1.13 fold enrichment (6-mer frequency, TF over GST control) in the test with ETV3 and 1.02 fold enrichment (6-mer frequency, TF over GST control) with ETV6.
For TCCGGA, the binding signal with ERF was 2.04 fold enrichment (6-mer frequency, TF over GST control); with ETV3L, 2.42 fold enrichment (6-mer frequency, TF over GST control); in the test with ETS2 it was 2.66 fold enrichment (6-mer frequency, TF over GST control); in the test with SPDEF, 3.16 fold enrichment (6-mer frequency, TF over GST control); in the test with ETV7 it was 2.24 fold enrichment (6-mer frequency, TF over GST control); with ELF5, 3.19 fold enrichment (6-mer frequency, TF over GST control). The binding signal with ETV3 was 2.84 fold enrichment (6-mer frequency, TF over GST control); with ETV6 it was 2.7 fold enrichment (6-mer frequency, TF over GST control).
Regarding CACTAT, the binding signal with ERF was 1.2 fold enrichment (6-mer frequency, TF over GST control); with ETV3L, 1.18 fold enrichment (6-mer frequency, TF over GST control); with ETS2 it was 1.25 fold enrichment (6-mer frequency, TF over GST control); with SPDEF, 1.18 fold enrichment (6-mer frequency, TF over GST control); with ETV7 it was 1.29 fold enrichment (6-mer frequency, TF over GST control); with ELF5, 1.15 fold enrichment (6-mer frequency, TF over GST control). Further, the binding signal is 1.2 fold enrichment (6-mer frequency, TF over GST control) with ETV3 and 1.14 fold enrichment (6-mer frequency, TF over GST control) with ETV6.

The record behind these values is article PMC7862700, “An all-to-all approach to the identification of sequence-specific readers for epigenetic DNA modifications on cytosine”.
